The target of one experiment is HS3ST4. Kind of experiment: pooled miR-30 sensor sort-seq; sequence = guide strand. To be noted: shRNA.
With TTTGTCACAAAGTAACTTGGAG, the sensor-assay potency score (higher = more potent) was -0.0205.

Turning to TTTGAGGCCTAGAAAATCCTGT, the sensor-assay potency score (higher = more potent) is 0.0519.

Consider TTGTCACAAAGTAACTTGGAGT, for which the sensor-assay potency score (higher = more potent) was -0.395.

Regarding TTTCTTTGACAGTGTCTGCGTG, the sensor-assay potency score (higher = more potent) is -0.405.

In turn, TTCTGTACCACTCCAACCCCTT showed a sensor-assay potency score (higher = more potent) of -0.516.

Take TAAAACATCAAGTTGAAGGGTT: the sensor-assay potency score (higher = more potent) is 0.47.

The sequence TTCTTTGACAGTGTCTGCGTGT had a sensor-assay potency score (higher = more potent) of 0.364.

Regarding TTTACTAGAACAATTCCTGGTT, the sensor-assay potency score (higher = more potent) was 0.821.

TTTTACTAGAACAATTCCTGGT yielded a sensor-assay potency score (higher = more potent) of 0.147.

TGAGCCGTGATCATCTCGCTGG registered a sensor-assay potency score (higher = more potent) of -0.131.

TTGACAACTATTTATCCTCTGT returned a sensor-assay potency score (higher = more potent) of 0.841.

As to TTTGTTGAAATAGAAATGCTTC, the sensor-assay potency score (higher = more potent) is -0.152.

The target in the next experiment is HS6ST1. Described as above. The conditions noted are these: shRNA.
In turn, TAGCAGGTGCACTTCTTCTGGC registered a sensor-assay potency score (higher = more potent) of -0.598.

For TAGTGTGATGCATCCACCCAGG, the sensor-assay potency score (higher = more potent) is -0.887.

In turn, ATGAGCATGAAGCACACCGAGC came in with a sensor-assay potency score (higher = more potent) of -1.78.

TACTTCTTCTCGTAGTGGGGGT: the sensor-assay potency score (higher = more potent) was -0.105.

As to TAGTAGAACTTCCTGGGCGTGC, the sensor-assay potency score (higher = more potent) was -0.463.

For the sequence TTGAACGTCCGCTCGAACAGGT, the sensor-assay potency score (higher = more potent) is -0.0201.

Consider TTGAGCTCCTCGATGCGCCGGA, for which the sensor-assay potency score (higher = more potent) is 0.162.

For TTGAGGTTGAACGTCCGCTCGA, the sensor-assay potency score (higher = more potent) is -0.171.

TGATGTAGTAGAACTTCCTGGG: the sensor-assay potency score (higher = more potent) stood at 0.812.

For the sequence TTTTTTTGTATGAATAACCAAA, the sensor-assay potency score (higher = more potent) is -1.12.

The record behind these values is the OligoGym collection.
Also: reference of the scale not given here.
